# Data: PubChem BioAssay (NCI)
# About 83,000 compounds went through this panel and 20% of them were active in at least one assay; those are over-represented in the sample as a whole.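 96-well plates, one dose, 48 hours. Percent growth reported; active if below 10.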 Values without a mark were called inactive. Calls of active or inactive are those of the source.
# Test system: NCI-H23 lung
# Test: NCI-60 one-dose screen, 48 h (100 = growth as untreated, 0 = no growth, -100 = all killed)
# Settings: 10 µM unless noted
# Experimental: Growth inhibition of the NCI-H23 human Non-Small Cell Lung tumor cell line is measured as a screen for anti-cancer activity. Cells are grown in 96 well plates and exposed to the test compound for 48 hours. Compounds are tested at a single concentration, which is 10^-5 M for most compounds. The reported endpoint is percent growth (GI% or GIPRCNT), where numbers from 0 - 100% represent growth inhibition, and numbers from -100% - 0 represent cell death. For example, a value of 40 represents 60% growth inhibition. A value of 0 means no net growth occurred over the course of the experiment. A value of -40 indicates 40% of cells at the beginning of the experiment died by the end of the experiment. A value of -100 means all cells are dead at the end of the experiment.
# NCI-60 Human Tumor Cell Lines Screen was performed using the standard one-dose NCI protocol, which is described in more detail at https://dtp.cancer.gov/discovery_development/nci-60/default.htm.
# Compounds with GIPRCNT values below 10 were considered active. Activity score was based on GIPRCNT using the following formula: […]
# Score is 0 for GIPRCNT values of 100 or above, 50 for GIPRCNT values of 0, and 100 for GIPRCNT values of -100.
row,SMILES,growth
1,Cn1cc(-c2cc3nc(-c4cn(C)c5ncccc45)cc(N)n3n2)c2cc(Cl)ccc21,-66.6% (active)
2,CCN(CC)c1ccnc(CNCCSC(c2ccccc2)(c2ccccc2)c2ccc(C)cc2)c1,-78.7% (active)
3,c1ccc(-c2csc(Nc3cccc(Nc4nc(-c5ccccc5)cs4)c3)n2)cc1,36.8%
4,O=C(Cn1c(/C=C/c2ccccc2)nc2ccccc2c1=O)Nc1ccccc1,90.2%
5,O=C(COc1ccc2c(c1)CCCC(=O)N2)NCc1ccccc1,94.5%
6,CC12CC[C@@H]3[C@]4(C)COC(c5cn[nH]c5-c5cccc(Br)c5)O[C@@H]4CC[C@@]3(C)[C@@H]1CC(C1=CCOC1=O)O2 (stereo not given in full),38%
7,N/C(=N\c1nc2ccccc2s1)NC(=O)Nc1ccc(Cl)cc1Cl,-83.4% (active)
8,O=c1oc2ccccc2cc1-c1csc(N2N=C(c3ccccc3)CC2c2ccc(N3CCOCC3)cc2)n1 (stereo not given),95.9%
9,Cc1cc2c(cc1Cl)C(=O)/C(=C/c1ccc(F)cc1)O2,85.8%
10,Nc1nc(C(F)(F)F)cs1,104%
11,O=C(O)c1cccc(-c2ccc(/C=N/NC(=O)c3[nH]c4ccc(Br)cc4c3-c3ccccc3)s2)c1,26.4%
12,CCCSc1nc(Nc2ccc(S(N)(=O)=O)cc2)c(C#N)c(-c2ccc(Cl)cc2)n1,31.4%
13,CN(C)c1ccnc(NCCCSC(c2ccccc2)(c2ccccc2)c2ccccc2)c1,62.7%
14,COc1ccc(C(=O)/C=C/c2cc3c(cc2Br)OCO3)cc1S(N)(=O)=O,-31.1% (active)
15,COc1cc(-c2cc(-c3cccc(OCC(=O)O)c3)[nH]c(=O)c2C#N)cc(OC)c1OC,101%
16,COc1ccc(-c2ccnc(SCc3cc4cc(OC)ccc4[nH]c3=O)n2)cc1,25.8%
17,Cn1cc(-c2cc(N)n3nc(-c4cn(C)c5ncccc45)cc3n2)c2cccnc21,-33.1% (active)
18,CN(C)c1nc(NCCNS(=O)(=O)c2ccc(C3=Nc4c(N)nc(N)nc4NC(c4ccc(F)cc4)C3)cc2)nc(Nc2ccc(F)cc2)n1 (stereo not given),64.5%
19,Nc1cccc(SCc2cc3ccccc3[nH]c2=O)c1,73.5%
20,Cc1ccc(NCC(=O)Cn2cc(COc3ccc(C=Nc4cnc5ccccc5c4)cc3)nn2)cc1,109%

row,SMILES,growth
1,CN(C)CCOc1ccc(C(=O)C2[C@H](c3ccc(Cl)cc3)[C@@H](c3ccccc3)NC23C(=O)Nc2ccccc23)cc1 (stereo not given in full),79.6%
2,CC1=C(C#N)C2=NNCC(c3ccccc3)=NN2C(c2ccccc2)=C1,105%
3,CCCCSc1nc(Nc2ccc(S(N)(=O)=O)cc2)c(C#N)c(-c2cc(OC)c(OC)c(OC)c2)n1,82.9%
4,COc1cc(-c2nc3cc(Cl)c(Cl)cc3[nH]2)ccc1OCc1nnc(-c2cccs2)o1,47.4%
5,COc1cc2c(c(OC)c1OC)C(=O)CC(c1cccc(NC(=O)c3cc(NC(=O)[C@@H](N)CO)ccc3C)c1)O2 (stereo not given in full),112%
6,O=C1CCCc2cc(OCC(=O)N3CCCCC3)ccc2N1,105%
7,N#Cc1ccc(/C=N/NC(=O)c2[nH]c3ccc(Br)cc3c2-c2ccccc2)o1,3.75% (active)
8,COc1c(F)ccc(C(=O)Nc2ccc3nc(NC(=O)C4CCCN(S(=O)(=O)c5ccc(C(F)(F)F)cc5)C4)sc3c2)c1F (stereo not given),94.4%
9,Cc1ccc(S(=O)(=O)c2nc(S(=O)(=O)c3ccc(C)cc3)c(N3CCN(C)CC3)s2)cc1,56%
10,CCOc1ccc(-c2c(C#N)c(-c3ccc(Cl)cc3)nc3n[nH]c(-c4ccc(Cl)cc4)c23)cc1OC,70.1%
11,CC(C)c1ccc2c(N)c(C(=O)Nc3ccc(C(F)(F)F)cn3)sc2n1,43.5%
12,Cn1cc(NC(=O)c2cc(NC(=O)c3ccc(C#Cc4ccccc4)cc3)cn2C)cc1C(=O)NCCCN1CCOCC1,58.9%
13,COc1ccc2c(c1)c(/C=N/Nc1ccc3ccccc3n1)cn2C,36.4%
14,NC(=S)Nc1cccc(NC(N)=S)c1,98.5%
15,COc1ccc(N2N=C(c3ccc4c(c3)OCO4)CC2c2cccc(NC(=O)CCNS(=O)(=O)c3ccc(Cl)cc3)c2)cc1 (stereo not given),32.6%
16,N#Cc1c(NCc2ccccc2)n[nH]c1Nc1ccccc1,58.4%
17,O=c1[nH]c2ccccc2cc1CSc1cccc(Nc2nccc(-c3ccc4ccccc4c3)n2)c1,91.6%
18,CC(=O)NNc1ccc2nnc(-c3ccccc3)n2n1,96.6%
19,Cc1ccccc1[C@H]1C(C(=O)c2ccc(Cl)cc2)C2(N[C@@H]1c1ccccc1)C(=O)Nc1ccc(Cl)cc12 (stereo not given in full),-56.2% (active)
20,CC12CC[C@@H]3[C@]4(C)COC(c5c(F)cccc5F)O[C@@H]4CC[C@@]3(C)[C@@H]1CC(C1=CCOC1=O)O2 (stereo not given in full),62.1%
